Experimental data as given in PubChem BioAssay (NCI).
Several values for one entry are separate records, joined by “and”; a condition that tells them apart may be missing. Equal entries are not always repeated. Compounds without any hit were thinned out: in the full panel of roughly 83,000, 20% have a hit.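 How to read the values: 0–100, growth inhibition (40 = 60% inhibited); 0, no net growth; -100 to 0, cell death (-40 = 40% of starting cells died; -100 = all dead).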 Activity calls are given as the source filed them. How the source made its calls: active means growth percent below 10; inactive means the rest.

Experiments:
Experiment in all cases: NCI-60 one-dose screen, 48 h (100 = growth as untreated, 0 = no growth, -100 = all killed)
Conditions in all cases: 10 µM unless noted
[1] = test system: SR leukemia
[2] = test system: RPMI-8226 leukemia
[3] = test system: OVCAR-8 ovarian
[4] = test system: OVCAR-5 ovarian
[5] = test system: OVCAR-4 ovarian
[6] = test system: SK-OV-3 ovarian
[7] = test system: IGROV1 ovarian
[8] = test system: OVCAR-3 ovarian
[9] = test system: HS 578T breast
[10] = test system: NCI/ADR-RES ovarian

SMILES | growth [1] | growth [2] | growth [3] | growth [4] | growth [5] | growth [6] | growth [7] | growth [8] | growth [9] | growth [10]
CO/N=C/C=C\C(=O)N/C=C/C[C@H]1/C=C/[C@H](O)/C=C\C=C\c2cccc(O)c2C(=O)O1 | 6.08% (active) and 20.5% (inactive) | 12.8% (inactive) and 11.6% (inactive) | 27.5% (inactive) and 29.7% (inactive) | 39.5% (inactive) and 44.7% (inactive) | 72% (inactive) and 69.4% (inactive) | 49.6% (inactive) and 35% (inactive) | 36.5% (inactive) and 40.3% (inactive) | 60.9% (inactive) and 36.3% (inactive) | 50.9% (inactive) and 57.1% (inactive) | 44.4% (inactive) and 32.6% (inactive)
COc1ccccc1C(C)=O | 95.8% (inactive) and 86% (inactive) | 90.6% (inactive) and 100% (inactive) | 105% (inactive) and 96.7% (inactive) | 117% (inactive) and 106% (inactive) | 111% (inactive) and 105% (inactive) | 103% (inactive) and 102% (inactive) | 119% (inactive) and 109% (inactive) | 106% (inactive) and 110% (inactive) | 88.2% (inactive) | 106% (inactive) and 113% (inactive)
CC(=O)Nc1cccc2c1CCCC2 | 104% (inactive) and 109% (inactive) | 88.8% (inactive) and 99% (inactive) | 86.5% (inactive) and 104% (inactive) | 98.8% (inactive) and 105% (inactive) | 106% (inactive) and 107% (inactive) | 89% (inactive) and 92.3% (inactive) | 119% (inactive) and 96.2% (inactive) | 107% (inactive) and 108% (inactive) | 92.8% (inactive) and 110% (inactive) | 97.6% (inactive) and 96.9% (inactive)
O=C(Nc1cccc(Cl)c1)c1cc2ccccc2cc1O | 23.4% (inactive) and 3.87% (active) | -19.4% (active) and -4.12% (active) | 11.2% (inactive) and 8.75% (active) | 97.2% (inactive) and 56.4% (inactive) | 29.7% (inactive) and 10.1% (inactive) | -11.7% (active) | 22.6% (inactive) and 24.2% (inactive) | 18.5% (inactive) and 14.7% (inactive) | 17.5% (inactive) and 21.8% (inactive) | 4.12% (active) and 9.44% (active)
Nc1ccc2[nH]c(-c3ccccc3)cc(=O)c2c1 | 4.32% (active) | 86.1% (inactive) | 97.4% (inactive) | 94.8% (inactive) | 111% (inactive) | 98.1% (inactive) | 95.5% (inactive) | 64.3% (inactive) | 107% (inactive) | 70.5% (inactive)
CC1=C[C@H]2c3c(c(O)c(O)c4oc5cc(O)cc(O)c5c(=O)c34)[C@H](c3cc(O)c(O)c4oc5cc(O)cc(O)c5c(=O)c34)[C@H]2C(C)(C)C1 | 1.73% (active) and 3.96% (active) | 4.38% (active) and -30.3% (active) | 4.35% (active) and 4.94% (active) | 11% (inactive) and 12.4% (inactive) | 20.7% (inactive) and 7.19% (active) | -1.03% (active) | 14.1% (inactive) and -13.1% (active) | -5.67% (active) and -43.9% (active) | 3.36% (active) and -17.1% (active) | 55.8% (inactive) and 23.7% (inactive)
C#CCN(C)Cc1ccccc1 | 108% (inactive) and 101% (inactive) | 98.2% (inactive) and 107% (inactive) | 101% (inactive) and 98% (inactive) | 116% (inactive) | 112% (inactive) and 114% (inactive) | 104% (inactive) and 103% (inactive) | 103% (inactive) and 120% (inactive) | 111% (inactive) and 104% (inactive) | 119% (inactive) and 96.1% (inactive) | 101% (inactive) and 102% (inactive)
